# Most compounds without a hit are left out; they make up all but 5.3% or so of the library.
# JMJD2A Tudor: inhibitors of human JMJD2A Tudor domain; Potency, µM (titrated, usually from 114 µM), without a hit: at the top dose activity change, negative = inhibition, hits mostly inhibitors; AlphaScreen JMJD2A-Tudor / H3K4me3 peptide binding; AID 504339; O75164; 390,000 compounds, 4.4% hits; further: potency means the concentration at half of the fitted maximal effect; on the % scale 0 is the no-effect control and ±100 the full control effect; nearly all actives have a fitted effect of over 50% in size
# Target sequence (O75164 whole entry, looked up, the tested form may be a part): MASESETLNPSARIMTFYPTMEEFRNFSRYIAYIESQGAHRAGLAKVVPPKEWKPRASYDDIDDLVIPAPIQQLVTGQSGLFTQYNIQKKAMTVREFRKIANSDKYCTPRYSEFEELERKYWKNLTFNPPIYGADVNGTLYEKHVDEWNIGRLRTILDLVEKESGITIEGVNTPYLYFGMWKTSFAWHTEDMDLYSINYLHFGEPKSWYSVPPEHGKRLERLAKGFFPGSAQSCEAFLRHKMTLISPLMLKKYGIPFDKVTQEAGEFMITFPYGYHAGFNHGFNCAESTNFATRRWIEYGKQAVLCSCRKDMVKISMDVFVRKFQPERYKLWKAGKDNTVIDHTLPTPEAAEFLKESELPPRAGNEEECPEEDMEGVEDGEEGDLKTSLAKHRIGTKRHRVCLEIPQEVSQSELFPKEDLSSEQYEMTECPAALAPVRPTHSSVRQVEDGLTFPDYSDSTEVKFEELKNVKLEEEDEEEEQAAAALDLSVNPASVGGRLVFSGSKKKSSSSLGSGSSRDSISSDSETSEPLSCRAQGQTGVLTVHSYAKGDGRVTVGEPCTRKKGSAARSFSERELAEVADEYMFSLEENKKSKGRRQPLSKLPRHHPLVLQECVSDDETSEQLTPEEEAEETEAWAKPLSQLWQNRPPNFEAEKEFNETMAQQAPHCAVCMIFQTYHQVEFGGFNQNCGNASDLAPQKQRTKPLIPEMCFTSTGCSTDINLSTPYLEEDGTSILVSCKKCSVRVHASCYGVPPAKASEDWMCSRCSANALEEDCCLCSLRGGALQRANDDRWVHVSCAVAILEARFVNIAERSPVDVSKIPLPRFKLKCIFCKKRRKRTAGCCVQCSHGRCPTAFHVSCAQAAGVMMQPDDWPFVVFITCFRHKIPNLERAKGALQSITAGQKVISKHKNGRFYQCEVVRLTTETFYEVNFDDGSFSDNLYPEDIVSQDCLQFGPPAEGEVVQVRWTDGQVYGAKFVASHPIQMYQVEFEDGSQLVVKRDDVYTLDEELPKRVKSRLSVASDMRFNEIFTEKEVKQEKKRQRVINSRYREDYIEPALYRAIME
# CtBP-E1A blk: inhibitors of CtBP/E1A interaction | AlphaScreen GST-E1A/His-CtBP binding, 1536-well; stronger effect = lower value | activity change, % (test concentration not listed) | 340,000 compounds, 0.49% hits; in the data active means activity change below about -65%; inconclusive means mostly about -30% to -63%; further: on the % scale 0 is the no-effect control and ±100 the full control effect
#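 GST-E1A and His-tagged CtBP (125 nM each as 5X stock) were preincubated with pin-transferred compound for 2 h at 37 °C in the dark, then glutathione donor and nickel acceptor beads were added for 1 h before AlphaScreen reading.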
# Six1-Eya2 inh: blocks human Six1 binding to Eya2 | Q15475+O00167 | AlphaScreen GST-Six1/His-Eya2 binding, biochemical; stronger effect = lower value | activity change, % (concentration not given with the values) | 360,000 compounds, 0.56% hits | AID 651725; in the data active means activity change below about -65%; inconclusive means mostly about -30% to -63%; further: on the % scale 0 is the no-effect control and ±100 the full control effect
#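 AlphaScreen with GST-Six1 and His-Eya2 (5X mix: 250 nM and 500 nM), glutathione donor and nickel acceptor beads; buffer 50 mM Tris pH 8.0, 300 mM NaCl, 1 mM TCEP; 1 h at 37 C in the dark.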
# BAZ2B inh: inhibitors of human BAZ2B bromodomain. Potency, µM (highest dose often 114 µM), without a hit: top-dose activity change, negative = inhibition, actives largely listed as inhibitors. AlphaScreen BAZ2B-H3K14Ac peptide displacement. Q9UIF8. AID 504333. 360,000 compounds, 4.4% hits; further: potency means the concentration at half of the fitted maximal effect; on the % scale 0 is the no-effect control and ±100 the full control effect; nearly all actives have a fitted effect of over 60% in size
#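 In this displacement format the biotinylated H3(5-23) peptide acetylated at Lys14 serves as ligand at 50 nM, with BAZ2B at 50 nM in PBS pH 7.4 containing 0.01% Tween-20. Donor and acceptor beads are 10 ug/mL final.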
# HP1b binding inh: HP1-beta chromodomain-methylated histone interaction inhibition; P83916; AlphaScreen HP1-beta / biotin-H3K9me3 peptide binding; Potency, µM (titrated, usually from 114 µM), for the others: at the highest dose activity change, negative = inhibition, hits mostly inhibitors; 390,000 compounds, 0.56% hits; further: potency means the concentration at half of the fitted maximal effect; nearly all actives have a fitted effect of over 70% in size
#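 HP1-beta protein (50 nM final) preincubated 30 min at room temperature with biotinylated H3(1-18)K9me3 peptide (50 nM) in PBS pH 7.4, 0.01% Tween-20, then compound added for 30 min. AlphaScreen streptavidin donor/nickel chelate acceptor beads (10 ug/mL final), 30 min dark, luminescence read.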
# TDP1 block: TDP1 (human) enzyme inhibition; Q9NUW8; recombinant TDP1, AlphaScreen DNA substrate cleavage; Potency, µM (top dose mostly 130 µM), inactives show top-dose activity change, negative = inhibition, usual class: inhibitors; 350,000 compounds, 0.28% hits; further: potency means the concentration at half of the fitted maximal effect; on the % scale 0 is the no-effect control and ±100 the full control effect; nearly all actives have a fitted effect of over 40% in size
#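 Enzyme-compound mixtures sat 15 min at room temperature, followed by a 5 min reaction with 15 nM final substrate and 10 min with AlphaScreen beads. Recombinant human Tdp1 was used at 1 nM final.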
# Starred values were filed as active, the others as inactive; ? = inconclusive; · = no result shown; [ ] = remark or other dose. Unless noted, the call rests on the fitted dose curve; in most records, active means well fitted inhibition curve with a large enough effect; inconclusive means small, poorly fitted or top-dose-only effect; inactive means no such curve, though single readings can be large or run the other way.
SMILES,JMJD2A Tudor,CtBP-E1A blk,Six1-Eya2 inh,BAZ2B inh,HP1b binding inh,TDP1 block
CC1Cc2ccccc2N1Cc1cccc([N+](=O)[O-])c1 (stereo not drawn),35µM*,?,?,13µM*,32µM*,·
COc1ccc(-c2nc3cccc(C)n3c2Nc2ccc(C)cc2)cc1,40µM*,·,·,·,-21%,7%
Cc1ccc2c(c1)c1ccc3c(c1n2C)C(=O)C=CC3=O,6.3µM*,?,?,10µM*,3.2µM*,10%
CCc1ccc(NC(=O)N2CCC(N3CCN(Cc4ccc(C)cc4)C(=O)C3=O)CC2)cc1,-15%,·,·,1%,51%,4%
COc1cccc(C2c3c(ncn(-c4cccc(C)c4)c3=N)Oc3ccc4ccccc4c32)c1 (stereo not drawn),?,·,·,·,·,4%
Cc1ccc(N2NC(=O)/C(=C/c3ccc(-c4ccc(Cl)c(C(=O)O)c4)o3)C2=O)cc1C,-24%,4,6,?,-3%,·
S=c1[nH]cc(-c2ccccc2)[nH]1,25µM*,·,2,-8%,0%,·
CN(C)C(=O)c1ccc(NC(=O)c2cc(-c3ccco3)nc3ccccc23)cc1,40µM*,0,5,-15%,?,2%
Cc1ccc2c(c1)c1c(n2CC(O)CNC2CCCCC2)CCCC1 (stereo not drawn),32µM*,?,?,50µM*,?,7%
CC1CCCCN1C(=O)CNCC1CCCO1 (stereo not drawn),0.89µM*,-1,4,-15%,?,0%
Cc1ccc(S(=O)(=O)c2nnn3c2nc(N2CCN(c4cccc(C)c4C)CC2)c2ccccc23)cc1C,-7%,·,·,0%,41%,6%
Cc1nc(C)c(-c2csc(Nc3ccc(N)cc3)n2)s1,50µM*,·,-1,28µM*,?,·
Nc1nc2ccccc2[nH]1,-6%,-4,3,-1%,6%,15%
COc1ccc(NS(=O)(=O)c2ccc(N3CCCCS3(=O)=O)cc2)cc1Cl,-4%,·,·,-1%,38%,4%
CC(C)c1ccccc1NC(=O)CNCCOc1ccccc1F,28µM*,8,4,50µM*,?,·
CN(C)[C@@H]1CCC[C@@H]1OC(=O)C(c1ccccc1)c1ccccc1,1.1µM*,-11,2,35µM*,?,-4%
Cc1cccc(/C=C(\C(=O)O)c2ccc(S(=O)(=O)N3CCCC3)s2)c1,?,0,0,·,-10%,11µM*
Cc1ccc(Cl)cc1N1CCN(C(=O)COCc2cc(-c3ccc4c(c3)OCO4)on2)CC1,-21%,·,·,-5%,18%,1%
COc1ccc(NC(=S)NC(=O)/C=C/c2ccc(F)cc2)cc1,-11%,-5,-1,1%,21%,·
COC(=O)c1ccccc1NC(=O)CSc1nc(-c2ccccc2)cc(C(F)(F)F)n1,29%,·,·,14%,97%,-2%
S=C(NCCCc1cnc[nH]1)NCCCN(Cc1ccc(Cl)c(Cl)c1)c1ccccn1,45µM*,·,·,·,·,·
O=C(O)CNc1cccc(-c2nn3c(=O)cc(N4CCNCC4)nc3s2)c1,-18%,·,·,·,·,·
Cc1cc2c(s1)c1cnn(Cc3cc(C(F)(F)F)cc(Cl)c3F)c(=O)c1n2C,-27%,·,·,·,·,-6%
COc1cc(CNc2ccc(S(N)(=O)=O)cc2)ccc1OCc1ccccc1F,-34%,-16,2,·,17%,·
COc1ccc(NC(=O)CN(C)C(=O)c2cc3c(s2)CCC3)cc1,14µM*,-1,-29,6.3µM*,13µM*,1.3µM*
SMILES,JMJD2A Tudor,CtBP-E1A blk,Six1-Eya2 inh,BAZ2B inh,HP1b binding inh,TDP1 block
O=C(O)C1CCCCC1C(=O)Nc1nc(-c2ccc(Cl)s2)cs1 (stereo not drawn),?,-14,-21,56µM*,23%,2%
O=c1c(NCc2ccccc2Cl)nccn1-c1ccccc1,-11%,·,·,-6%,31%,0%
Cc1ccc(O)c(N=Cc2cc(Cc3ccccc3)cc([N+](=O)[O-])c2O)c1,40µM*,-3,-21,10µM*,?,11%
O=c1c(C(c2ccccc2)c2c(O)sc3ccccc3c2=O)c(O)sc2ccccc12,-9%,5,3,28µM*,22%,7%
CCCC(O)c1nc2ccccc2n1CCCOc1ccc(Cl)cc1 (stereo not drawn),-8%,·,·,2%,42%,9%
COCCNCCOc1ccccc1-c1ccccc1,14µM*,-10,7,?,?,1%
Cc1cc2nc3ccc(=[N+](C)C)cc-3sc2cc1N,?,72,?,35µM*,30%,?
CN(C)S(=O)(=O)Nc1ccc(-c2cn3ccsc3n2)cc1,-19%,·,·,-11%,12%[57 µM],3%
O=C1CCc2cc(S(=O)(=O)Nc3ccc(Cl)cc3)ccc2N1,-1%,·,·,·,·,1%
Cc1c(O)nc(SCC(=O)Nc2cccc(C(F)(F)F)c2)n(-c2ccccc2)c1=O,-23%,0,-1,-30%,-3%,6%
COc1ccc(CCNC(=O)CCCn2c(=O)c3ccccc3n(Cc3c(C)cc(C)cc3C)c2=O)cc1OC,-9%,·,·,4%,24%,-1%
Cc1cccc(N=Nc2cnc(N)s2)c1,45µM*,-6,-4,?,?,3%
COC(=O)c1cc(NC(=O)CCc2c(C)nc3c(c(C)nn3C(C)(C)C)c2C)cc(C(=O)OC)c1,-17%,·,·,-4%,25%,6%
Oc1ccc(/C=N/N2CCN(C3c4ccccc4-c4ccccc43)CC2)cc1O,40µM*,-4,-10,40µM*,50µM*,11%
C/C=C/COC(=O)c1[nH]c2c(c1C)C(=O)CC(c1ccco1)C2 (stereo not drawn),50µM*,19,-12,50µM*,-8%,-11%
N#Cc1nc(-c2ccc(F)cc2)oc1N1CCCCC1,?,-14,1,?,?,·
Cc1ccc(C(=O)NCCCNC(=O)c2ccc(C)nc2)cc1,-11%,-1,1,1%,0%,3%
COc1ccc(C(=O)/C=C(\C)Nc2ccc3c(c2)OCO3)cc1,28µM*,-13,-9,50µM*,?,2%
CC(C)Cn1c(SCc2cccc(F)c2)nc2ccsc2c1=O,97%,·,·,88%[57.1 µM],107%,-7%
